From PubChem BioAssay (NCATS)
Values joined by “and” are separate entries in the source; they are usually repeats but may differ in a detail not shown here. Equal entries are not always repeated. Records with an inconclusive call do not appear. More than one record can exist for a structure, and the calls need not agree. Active and inactive are the calls of the source. Unless noted, the call rests on the fitted dose curve; in most records, active means well fitted curve in the direction sought with a large enough effect; inconclusive means small, poorly fitted or top-dose-only effect, or another doubt; inactive means no such curve, though single readings can be large; an effect the other way counts as inactive or inconclusive.

Key:
[1] = Cell Viability - BJ (AID 421; calls by dose curve;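 further: potency means the concentration at half of the fitted maximal effect; cells exposed to compound for 40 hours at 37 °C before readout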); settings: BJ fibroblast viability, qHTS
Procedure, shortened: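 Quantitative HTS: ATP depletion in BJ cells after 40 hr compound exposure in complete culture medium, detected with CellTiter-Glo; AC50 from standard Hill fits.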

[2] = Cell Viability - MRC5 (AID 434; calls by dose curve;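 further: potency means the concentration at half of the fitted maximal effect; cells exposed to compound for 40 hours at 37 °C; potency reflects cytotoxicity seen as loss of intracellular ATP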); settings: MRC5 lung fibroblast viability, qHTS
Procedure, shortened: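 Decrease in intracellular ATP, quantified by luciferase light output, reflects compound toxicity toward MRC5 cells exposed for 40 hr in complete culture medium. Concentration-response curves, scaled between DMSO and 100 uM tamoxifen, gave AC50 values.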

[3] = biological target: Mitogen-activated protein kinase 10 (Mus musculus) (UniProt Q61831); assay: JNK3 AlphaScreen Assay (AID 530; active means well fitted curve in either direction with a large enough effect, not every such curve was filed as active;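 further: kinase came from lysate of stimulated human HepG2 cells; signal reports phosphorylation of biotinylated GST-cJun 1-79 at Ser73 with 10 µM ATP; on the % scale 0 is the no-effect control and ±100 the full control effect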); settings: JNK3 lysate, c-Jun phosphorylation; series mostly up to 57.1 µM
Procedure, shortened: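 Phosphorylation of biotinylated GST-cJun(1-79) at Ser73 is measured by AlphaScreen proximity luminescence. Enzyme is JNK3 in HepG2 lysates activated with interleukin-1beta and tumor necrosis factor alpha; ATP is 10 uM final.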

[4] = Cell Viability - NIH 3T3 (AID 541); settings: NIH 3T3 cell viability, qHTS; activity change, negative = cytotoxicity: at 92.2 µM (top of the series); further: nearly all actives have a fitted effect of over 25% in size; further: potency means the concentration at half of the fitted maximal effect;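 on activity change, negative = cytotoxicity: plate controls were DMSO alone for no effect and tamoxifen positive control for full effect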
Procedure, shortened: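 Intracellular ATP (CellTiter-Glo luminescence, 20 min at room temperature) measured after 40 hr compound exposure at 37 °C of 1000 NIH 3T3 mouse fibroblasts/well in complete medium; AC50 derived by Hill-equation modelling of qHTS concentration-response curves.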

[5] = Cell Viability - Mesenchymal (AID 546); settings: mesenchymal cells viability, qHTS; activity change, negative = cytotoxicity: at 91.7 µM (top of the series);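 further: cells exposed to compound for 40 hours before reading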; further: potency means the concentration at half of the fitted maximal effect
Procedure, shortened: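 In this qHTS cytotoxicity format, glomerulus-derived human mesenchymal kidney cells received compound for 40 hr, then luciferase-based ATP quantitation. Concentration-response data were fitted with the Hill equation.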

[6] = Cellular Toxicity (caspase-3) HepG2 (AID 654); settings: HepG2 caspase-3 activation, luminescence, 0% = DMSO only, 100% = tamoxifen; series mostly up to 92.2 µM;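 further: cells exposed to compound for 16 hours before reading; 0% = DMSO alone and 100% = caspase signal from 100 µM tamoxifen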
Procedure, shortened: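 Caspase 3/7 activation is measured as a luminescence increase (aminoluciferin substrate) after 16 h compound exposure of human hepatocarcinoma HepG2 cells. AC50 values are Hill fits, scaled between DMSO baseline and 100 uM tamoxifen stimulation.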

[7] = Cellular Toxicity (caspase-3) HUV-EC-C (AID 656); settings: HUV-EC-C cells, caspase-3 activation (apoptosis), vehicle = 0, 100 µM tamoxifen = 100%; series mostly up to 92.2 µM
Procedure, shortened: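 Luminescent Caspase-Glo 3/7 readout after 16 h, 37 °C compound exposure of HUV-EC-C endothelial cells, 1000 per well, complete medium. AC50 derived by Hill fitting, with DMSO as baseline and 100 uM tamoxifen as full activation.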

[8] = Cellular Toxicity (caspase-3) MRC-5 (AID 659); settings: MRC-5 cells, luminescence, normalized: DMSO 0%, 10 µM staurosporine 100%; series mostly up to 91.7 µM
Procedure, shortened: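 Apoptosis readout in MRC-5 cells: luciferase light generated after caspase 3/7 cleaves a peptide-aminoluciferin substrate, measured post 16 hr compound incubation at 37 °C.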

[9] = Cellular Toxicity (caspase-3) Mesangial (AID 660); settings: mesangial cells, normalized: DMSO 0%, 100 µM tamoxifen 100%; series mostly up to 91.7 µM;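 further: combined caspase 3 and 7 activity read by Caspase-Glo luminescence; cells exposed to compound for 16 h before the caspase read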
Procedure, shortened: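 Caspase 3/7 activation measured by Caspase-Glo 3/7 luminescence (20 min, room temperature) following 16 h exposure of mesangial cells (1000/well); AC50 from Hill-equation fit, normalized to DMSO and 100 uM tamoxifen.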

[10] = Cellular Toxicity (caspase-3) Hek293 (AID 664); settings: HEK293 caspase-3 activation, DMSO = 0%, 100 µM tamoxifen = 100%; series mostly up to 92.2 µM;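 further: cells exposed to compound for 16 h at 37 °C before readout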
Procedure, shortened: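 Concentration-response qHTS: caspase 3/7 activation measured by luminescent aminoluciferin substrate cleavage after 16 h compound exposure of Hek 293 cells. AC50 from Hill equation, with DMSO as basal and 100 uM tamoxifen as 100%.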

[11] = Cellular Toxicity (caspase-3) Renal Proximal Tubule (AID 667); settings: renal proximal tubule cells, primary cells freshly taken from rat, solvent-only wells 0%, staurosporine 100%; series mostly up to 91.7 µM;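 further: cells exposed to compound for 16 hours at 37 °C before detection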
Procedure, shortened: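 Caspase 3/7 activation measured by luminescent aminoluciferin release in primary rat proximal tubule cells after 16 hr compound exposure at 37 °C. AC50 from Hill-fitted concentration-response, scaled between DMSO and 10 uM staurosporine.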

[12] = MultiTox-Fluor Cytotoxicity Assay - LYMP1-003 - Live Cells (AID 962); settings: LYMP1-003 lymphoblastoid cells, MultiTox-Fluor live-cell protease fluorescence; series mostly up to 92.2 µM;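 further: cells exposed to compound for 16 hours at 37 °C; 0% = DMSO only and full loss = 92 µM tetraoctylammonium bromide; cytotoxic hits lower the live-cell protease signal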
Procedure, shortened: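 Live-cell protease activity (GF-AFC substrate, 405/510 nm, 60 min at room temperature) after 16 h, 37 C compound exposure of human lymphoblastoid LYMP1-003 cells; concentration-response fitted to the Hill equation for AC50.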

[13] = Cell Viability - LYMP1-003 - Assay at 40 hr (AID 964); settings: LYMP1-003 lymphoblastoid viability; series mostly up to 92.2 µM; further: nearly all actives have a fitted effect of over 60% in size; further: potency means the concentration at half of the fitted maximal effect
Procedure, shortened: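 Viability is taken as cellular ATP, read by CellTiter-Glo luminescence after 40 h of compound exposure at 37 C. Cells: human lymphoblastoid line LYMP1-003 at 2500/well; AC50 values derived by Hill-equation fitting of concentration-response data.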

[14] = Cell Viability - LYMP2-011 (AID 969); settings: LYMP2-011 lymphoblastoid cells viability; series mostly up to 92.2 µM; further: nearly all actives have a fitted effect of over 60% in size; further: potency means the concentration at half of the fitted maximal effect
Procedure, shortened: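 Cytotoxicity qHTS with ATP content as read-out: lymphoblastoid cells (2500/well) exposed to compound for 24 h at 37 C, then luciferase luminescence measured. Concentration-response data fitted with the standard Hill equation to give AC50.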

[15] = Cell Viability - LYMP2-013 (AID 970); settings: LYMP2-013 lymphoblastoid cells viability; series mostly up to 92.2 µM; further: nearly all actives have a fitted effect of over 55% in size; further: potency means the concentration at half of the fitted maximal effect
Procedure, shortened: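 qHTS cytotoxicity: ATP-dependent luminescence (CellTiter-Glo, 30 min room temperature) read after 24 h compound exposure at 37 C of 2500 LYMP2-013 lymphoblastoid cells per well. Concentration-response fitted with Hill equation to give AC50.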

[16] = Cell Viability - LYMP2-017 (AID 972); settings: LYMP2-017 lymphoblastoid cell viability; series mostly up to 92.2 µM; further: nearly all actives have a fitted effect of over 55% in size; further: potency means the concentration at half of the fitted maximal effect; on activity change, negative = cytotoxicity: on the % scale 0 is the no-effect control and ±100 the full control effect
Procedure, shortened: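 CellTiter-Glo luminescence (cellular ATP, 30 min RT) measured cytotoxicity after 24 hr compound treatment at 37 C. Cells were a human lymphoblastoid line, LYMP2-017, plated at 2500/well and incubated 5 hr first; concentration-response fitted with Hill equation for AC50.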

[17] = Cell Viability - LYMP2-007 (AID 979); settings: LYMP2-007 lymphoblastoid cell viability; series mostly up to 92.2 µM;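 further: cells exposed to compound for 24 h before reading; nearly all actives have a fitted effect of over 60% in size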; further: potency means the concentration at half of the fitted maximal effect;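 on activity change, negative = cytotoxicity: 0% = DMSO only and the negative end = 92 µM tetraoctylammonium bromide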
Procedure, shortened: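 AC50 values come from Hill-equation fits of luminescent intracellular ATP (CellTiter-Glo, 30 min, room temperature) following 24 h compound exposure at 37 C. Cells: LYMP2-007 lymphoblastoid line, 2500 per well, in complete culture medium.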

[18] = qHTS Assay for Identification of Small Molecule Inducers of Hypoxia Response (AID 2120; active means well fitted curve in the direction sought with a large enough effect in the signal ratio, with a control signal flat, not every such curve was filed as active; the % refers to the signal ratio; further: 0% is about no effect); settings: hypoxia response reporter cells, beta-lactamase ratio readout; series mostly up to 104 µM
Procedure, shortened: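 Reporter induction read as the CCF4 blue/green (460nm/530nm) emission ratio after 2.5 h dye loading at room temperature. ME-180 HRE-beta-lactamase cells received titrated compounds for 17 h at 37 degrees Celsius; AC50 values derived.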

[19] = qHTS assay for small molecule antagonists of retinoid X receptor alpha signaling (AID 588546); settings: HEK293T RXRa-UAS-bla, beta-lactamase ratio, antagonist mode; measured here: W530 green channel, cytotoxicity proxy;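 further: cells stimulated with 9-cis-retinoic acid as agonist; on the % scale 0 is the no-effect control and ±100 the full control effect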
Procedure, shortened: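 Beta-lactamase reporter inhibition, read as CCF4 fluorescence ratio (ex 405, em 460/530 nm) after 2 h at RT. HEK293T UAS-bla cells, 2500/well, were stimulated with 9-cis-RA at 500 or 100 nM final alongside test compound for 18 h at 37 C.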

[20] = biological target: Peroxisome proliferator-activated receptor alpha (Homo sapiens) (UniProt Q07869); assay: qHTS assay for small molecule agonists of the peroxisome proliferator-activated receptor alpha (PPARalpha) signaling pathway (AID 651778); settings: PathHunter PPARalpha complementation, chemiluminescence, 6 h; max response: stronger effect = higher value; further: % of control where 0% means no effect
Procedure, shortened: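 Cells plated at 2,000/well and held overnight at 37 C, 5% CO2, then compound added by pin tool for 6 hr; after PathHunter detection reagent and 60 min at room temperature, chemiluminescence from enzyme complementation was read.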

Chain of Peroxisome proliferator-activated receptor alpha (Homo sapiens) (Q07869 whole entry, looked up): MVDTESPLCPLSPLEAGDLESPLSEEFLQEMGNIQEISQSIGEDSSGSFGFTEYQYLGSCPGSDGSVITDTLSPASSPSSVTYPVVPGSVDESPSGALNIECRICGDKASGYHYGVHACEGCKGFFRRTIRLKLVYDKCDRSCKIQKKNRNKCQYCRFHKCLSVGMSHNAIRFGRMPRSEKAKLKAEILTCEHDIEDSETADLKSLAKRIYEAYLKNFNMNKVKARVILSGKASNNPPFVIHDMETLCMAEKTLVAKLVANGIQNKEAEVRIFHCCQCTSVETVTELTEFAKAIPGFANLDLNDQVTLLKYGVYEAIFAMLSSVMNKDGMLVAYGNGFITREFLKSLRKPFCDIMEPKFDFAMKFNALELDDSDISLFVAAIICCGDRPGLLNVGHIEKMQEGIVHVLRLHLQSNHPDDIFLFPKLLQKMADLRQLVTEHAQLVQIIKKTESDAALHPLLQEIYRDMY

NC1=NC(S)C2N=CN=C2N1 (stereo unspecified)
4.34%: max response [19]
active: Potency [1] 0.218 µM | Potency [4] 158 nM | Potency [5] 0.251 µM | Potency [13] 1.58 µM | Potency [14] 20 µM | Potency [15] 20 µM | Potency [16] 12.6 µM | Potency [17] 15.8 µM
inactive: Potency [2] > 92 µM | Potency [3] | outcome [6] | outcome [7] | outcome [8] | outcome [9] | outcome [10] | outcome [11] | Potency [12] | outcome [18] | max response [20] -3.14%

CCCCC(CC)CN (stereo unspecified)
-4.73% and -4.29%: max response [19]
12.6 µM (active) and inactive: Potency [4]
inactive: Potency [1] > 92 µM | Potency [2] > 92 µM | Potency [3] | activity change, negative = cytotoxicity [5] -2.68% and 2.84% | outcome [6] | outcome [7] | outcome [8] | outcome [9] | outcome [10] | outcome [11] | Potency [12] | Potency [13] | Potency [14] | Potency [15] | Potency [16] | Potency [17] | outcome [18] | max response [20] -4.52% and -4.66%

COC(=O)CCCCC(=O)OC
-7.1% and -4.41% and 10.6%: max response [19]
inactive: Potency [1] > 92 µM | Potency [2] > 92 µM | Potency [3] | Potency [4] | activity change, negative = cytotoxicity [5] 1.32% | outcome [6] | outcome [7] | outcome [8] | outcome [9] | outcome [10] | outcome [11] | Potency [12] | Potency [13] | Potency [14] | Potency [15] | Potency [16] | Potency [17] | outcome [18] | max response [20] -1.36% and -1.93% and -0.772%

c1ccc2c(c1)c1cccc3ccc4cccc2c4c31
-0.47% and 10%: max response [19]
inactive: Potency [1] > 92 µM | Potency [2] > 92 µM | Potency [3] | Potency [4] | activity change, negative = cytotoxicity [5] 2.17% | outcome [6] | outcome [7] | outcome [8] | outcome [9] | outcome [10] | outcome [11] | Potency [12] | Potency [13] | Potency [14] | Potency [15] | Potency [16] | Potency [17] | outcome [18] | max response [20] -2.3% and -3.04%

O=C(O)CC(C(=O)O)C(CC(=O)O)C(=O)O (stereo unspecified)
inactive: Potency [1] > 92 µM | Potency [2] > 92 µM | Potency [3] | Potency [4] | activity change, negative = cytotoxicity [5] -11.1% | outcome [6] | outcome [7] | outcome [8] | outcome [9] | outcome [10] | outcome [11] | Potency [12] | Potency [13] | Potency [14] | Potency [15] | Potency [16] | Potency [17] | outcome [18] | max response [20] -1.2% and -0.001%
3.1% and -5.42%: max response [19]

COc1ccccc1CNc1nc(-c2ccoc2)nc2ccccc12
inactive: Potency [3]

O=C(/C=C/c1ccc(O)c(O)c1)O[C@@H](C(=O)O)[C@@H](OC(=O)/C=C/c1ccc(O)c(O)c1)C(=O)O
inactive: Potency [1] > 92 µM | Potency [2] > 92 µM | Potency [3] | Potency [4] | activity change, negative = cytotoxicity [5] 11% | outcome [6] | outcome [7] | outcome [8] | outcome [9] | outcome [10] | outcome [11] | Potency [12] | Potency [13] | Potency [14] | Potency [15] | Potency [16] | Potency [17] | outcome [18] | max response [20] -4.13%
-0.233%: max response [19]

S=C1NC=NC2N=CNC12 (stereo unspecified)
inactive: Potency [2] > 92 µM | Potency [3] | outcome [6] | outcome [7] | outcome [8] | outcome [9] | outcome [10] | outcome [11] | Potency [12] | Potency [14] | Potency [15] | Potency [16] | Potency [17] | outcome [18] | max response [20] -7.07%
4.27%: max response [19]
active: Potency [1] 0.22 µM | Potency [4] 3980 nM | Potency [5] 0.501 µM | Potency [13] 1.58 µM

COC(=O)c1ccc(C=O)cc1
inactive: Potency [1] > 92 µM | Potency [2] > 92 µM | Potency [3] | activity change, negative = cytotoxicity [5] -7.99% | outcome [6] | outcome [7] | outcome [8] | outcome [9] | outcome [10] | outcome [11] | Potency [12] | Potency [13] | Potency [14] | Potency [15] | Potency [16] | Potency [17] | outcome [18] | max response [20] -7.41% and -4.28%
-1.3% and -26.3%: max response [19]
active: activity change, negative = cytotoxicity [4] -110%
